Records with an inconclusive call do not appear. Calls of active or inactive are those of the source. The calls were made as follows, unless noted: active = hit-call score of the fitted dose curve at least 0.9, where 1 is the maximum; inconclusive = response in the unintended direction; inactive = score below 0.9.

The nature of test [1]: ATG_TAL_CIS: Attagene CIS-FACTORIAL HepG2 Assay for human TAL Basal Promoter (AID 2282966; active = hit-call score of the fitted dose curve at least 0.9, where 1 is the maximum; inactive = score below 0.9;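 also: background control endpoint measuring basal TAL promoter reporter mRNA not a specific factor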). The note with it: HepG2 Attagene cis-factorial TAL promoter reporter; actives raise or lower the signal. The method, boiled down: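 Endogenous transcription-factor activity is sensed in HepG2 cells through transfected cis-promoter reporter constructs. After 24 h dosing, reporter transcripts are quantified by RT-PCR and capillary electrophoresis. Gain or loss of signal is fitted relative to DMSO.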

The nature of test [2]: ATG_TGFb_CIS: Attagene CIS-FACTORIAL HepG2 Assay for human Transforming Growth Factor (TGF) (AID 2282967; active = hit-call score of the fitted dose curve at least 0.9, where 1 is the maximum; inactive = score below 0.9). The conditions noted are these: HepG2 Attagene CIS TGFb reporter, mRNA transcription; actives raise or lower the signal. The method, boiled down:
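Transient MRTU transfection of HepG2 (FuGene 6). Dose 24 h. TriZol RNA, oligo(dT) RT, PCR, 6-FAM primer extension, HpaI cut, CE. Bidirectional fit, DMSO = baseline.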

The nature of test [3]: ATG_VDRE_CIS: Attagene CIS-FACTORIAL HepG2 Assay for human Vitamin D Receptor Element (VDRE) (AID 2282968; active = hit-call score of the fitted dose curve at least 0.9, where 1 is the maximum; inactive = score below 0.9). The conditions noted are these: HepG2 VDRE cis-reporter transcription, actives raise or lower the signal. The method in brief: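 Compounds were applied for 24 h to HepG2 cells transfected with promoter-regulated reporter units. Total RNA was reverse-transcribed, and reporter amplicons were fluorescently labelled and sized by capillary electrophoresis.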

The target in test [4] is Nuclear receptor subfamily 1 group I member 3 (Homo sapiens) (UniProt Q14994). In words: ATG_CAR_TRANS: Attagene TRANS-FACTORIAL HepG2 Assay for human Constitutive Androstane Receptor (CAR) (AID 2282969).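 Also: activators raise reporter mRNA above DMSO so AC50 marks induction.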 The note with it: HepG2 Attagene TRANS-FACTORIAL CAR reporter. The method, boiled down:
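Transiently transfected HepG2, multiplex TRANS reporters (CAR-Gal4 chimera driving GAL4-UAS reporter). 24 h dosing. Readout: reporter transcript by RT-PCR + capillary electrophoresis, fluorescence intensity; positive direction vs DMSO.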

In test [5] the target is Estrogen receptor (Homo sapiens) (UniProt P03372). Description: ATG_ERa_TRANS: Attagene TRANS-FACTORIAL HepG2 Assay for human Estrogen Receptor alpha (ERa) (AID 2282970). The note with it: HepG2 Attagene TRANS ERa GAL4 reporter, mRNA. The method, boiled down: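 Transfected HepG2 cells carrying GAL4-UAS-driven reporter units were dosed for 24 hours. Total RNA was reverse-transcribed, reporter sequences PCR-amplified, FAM-labelled, HpaI-digested and resolved by capillary electrophoresis. Increases over DMSO control defined activity.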
Estrogen receptor (Homo sapiens), sequence (P03372 whole entry, looked up, the tested form may be a part): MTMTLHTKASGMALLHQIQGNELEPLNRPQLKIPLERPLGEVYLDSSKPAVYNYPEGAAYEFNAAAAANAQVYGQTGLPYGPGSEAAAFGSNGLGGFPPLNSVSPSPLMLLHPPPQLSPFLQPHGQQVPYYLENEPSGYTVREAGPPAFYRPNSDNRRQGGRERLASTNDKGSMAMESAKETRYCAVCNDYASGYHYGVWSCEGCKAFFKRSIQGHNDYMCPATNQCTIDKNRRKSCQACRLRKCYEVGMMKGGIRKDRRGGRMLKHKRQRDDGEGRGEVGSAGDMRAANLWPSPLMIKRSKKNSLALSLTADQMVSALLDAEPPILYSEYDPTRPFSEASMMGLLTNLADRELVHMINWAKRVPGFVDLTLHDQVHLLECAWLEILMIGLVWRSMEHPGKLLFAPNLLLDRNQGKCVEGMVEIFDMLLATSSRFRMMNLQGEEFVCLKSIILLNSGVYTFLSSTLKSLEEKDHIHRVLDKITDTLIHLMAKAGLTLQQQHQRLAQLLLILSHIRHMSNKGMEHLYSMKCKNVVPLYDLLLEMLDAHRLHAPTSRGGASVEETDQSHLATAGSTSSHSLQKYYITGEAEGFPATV

The target in test [6] is X-box-binding protein 1 (Homo sapiens) (UniProt P17861). Description: ATG_Xbp1_CIS: Attagene CIS-FACTORIAL HepG2 Assay for human X-box Binding Protein 1 (XBP1) (AID 2282972; active = hit-call score of the fitted dose curve at least 0.9, where 1 is the maximum; inactive = score below 0.9). The conditions noted are these: HepG2 XBP1 cis-element reporter, Attagene multiplex; actives raise or lower the signal. The method, boiled down: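 Human hepatoma HepG2, cis-element reporter system, 24 h treatment; mRNA quantified by RT-PCR/CE fluorescence; fit relative to DMSO.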
X-box-binding protein 1 (Homo sapiens), sequence (P17861 whole entry, looked up): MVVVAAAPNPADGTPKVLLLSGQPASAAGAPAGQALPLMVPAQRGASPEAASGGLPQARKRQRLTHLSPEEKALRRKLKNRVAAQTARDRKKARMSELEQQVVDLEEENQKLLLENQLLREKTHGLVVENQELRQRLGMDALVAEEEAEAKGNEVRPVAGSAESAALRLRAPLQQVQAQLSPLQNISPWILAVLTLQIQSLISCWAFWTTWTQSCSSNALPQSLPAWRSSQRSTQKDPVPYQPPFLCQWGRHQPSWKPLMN

The nature of test [7]: ATG_M_19_TRANS: Attagene TRANS-FACTORIAL HepG2 Assay for M19 Transcription Factor (Internal Marker) (AID 2282974). The conditions noted are these: HepG2 Attagene TRANS-FACTORIAL M19 internal marker reporter. The method, boiled down: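 Transfected HepG2 (GAL4-UAS MRTUs), 24 h compound, TriZol RNA, DNase-treated RT, reporter PCR, FAM label, HpaI digest, CE fluorescence; gain vs DMSO.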

Test [8] can be described thus: ATG_GAL4_TRANS: Attagene TRANS-FACTORIAL HepG2 Assay for GAL4 (Internal Marker) (AID 2282976). The note with it: HepG2 Attagene TRANS GAL4 internal marker reporter. The method, boiled down:
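Fluorescence from capillary electrophoresis of labelled RT-PCR products quantifies reporter mRNA induction after 24 h dosing of HepG2 cells carrying transfected GAL4-UAS reporter transcription units. Vehicle DMSO serves as baseline.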

The target in test [9] is Glucocorticoid receptor (Homo sapiens) (UniProt P04150). Description: ATG_GR_TRANS: Attagene TRANS-FACTORIAL HepG2 Assay for human Glucocorticoid Receptor (GR) (AID 2282978).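 Also: activators score as hits since higher reporter transcript over DMSO is fitted.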 The note with it: HepG2 Attagene TRANS GR reporter, mRNA transcription. The method in brief:
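After 24 h incubation with test chemical, transfected HepG2 cells were lysed for RNA; reporter cDNA was amplified, FAM-labelled, HpaI-digested and sized on a capillary analyser. Signal gain relative to DMSO was scored.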

The target of test [10] is Oxysterols receptor LXR-alpha (Homo sapiens) (UniProt Q13133). In words: ATG_LXRa_TRANS: Attagene TRANS-FACTORIAL HepG2 Assay for human Liver X Receptor alpha (LXRa) (AID 2282980). The conditions noted are these: HepG2 Attagene TRANS reporter, LXRa transactivation. The method in brief:
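Transient HepG2 transfectants, 24 h dosing, RT-PCR/CE mRNA reporter quantitation; gain-of-signal vs DMSO.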

Test [11] has as its target Oxysterols receptor LXR-beta (Homo sapiens) (UniProt P55055). Description: ATG_LXRb_TRANS: Attagene TRANS-FACTORIAL HepG2 Assay for human Liver X Receptor beta (LXRb) (AID 2282981). The note with it: HepG2 Attagene TRANS GAL4-LXRb reporter, mRNA. The method in brief: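 Multiplexed reporter assay, HepG2, 24 h dosing. Fluorescence of labelled RT-PCR products after capillary electrophoresis gives transcript level; positive fitting direction relative to DMSO.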

For test [12], the target named is Hepatocyte nuclear factor 4-alpha (Homo sapiens) (UniProt P41235). Description: ATG_HNF4a_TRANS: Attagene TRANS-FACTORIAL HepG2 Assay for human Hepatocyte Nuclear Factor 4 alpha (HNF4a) (AID 2282982). The note with it: HepG2 HNF4a transactivation reporter, mRNA readout. The method, boiled down:
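Endpoint reflects transcriptional activation of a GAL4-UAS reporter by an HNF4a-GAL4 chimera in transfected HepG2 cells, 24 h post-dosing. Fluorescence from RT-PCR products separated by capillary electrophoresis; DMSO baseline.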

The nature of test [13]: ATG_M_06_TRANS: Attagene TRANS-FACTORIAL HepG2 Assay for M06 Transcription Factor (Internal Marker) (AID 2282983). The conditions noted are these: HepG2 Attagene TRANS M06 internal marker reporter. The method in brief:
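Human liver HepG2 cells bearing transiently transfected chimeric NR-GAL4 reporter units were treated with chemicals for 24 h. Total RNA was reverse-transcribed, reporter sequences amplified and labelled, then quantified by capillary electrophoresis. Activity was fitted upward relative to DMSO.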

Test [14] is described as follows: ATG_M_32_TRANS: Attagene TRANS-FACTORIAL HepG2 Assay for M32 Transcription Factor (Internal Marker) (AID 2282984).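 Also: transcript level of a background control reporter unit measured by RT-PCR and capillary electrophoresis.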 The conditions noted are these: HepG2 Attagene TRANS M32 internal marker reporter. The method in brief: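 Internal-marker readout from a multiplexed transcription reporter panel. HepG2 cells were transfected with GAL4-UAS reporter units, treated 24 hours, and reporter transcript levels determined by fluorescence after RT-PCR and capillary separation.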

The target of test [15] is Transcriptional activator Myb (Homo sapiens) (UniProt P10242). Description: ATG_Myb_CIS: Attagene CIS-FACTORIAL HepG2 Assay for human Myeloblastosis (Myb) Proto-Oncogene Transcription Factor (AID 2282986; active = hit-call score of the fitted dose curve at least 0.9, where 1 is the maximum; inactive = score below 0.9). The note with it: HepG2 Attagene CIS-FACTORIAL Myb reporter transcription; actives raise or lower the signal. The method in brief:
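After 24 h of compound dosing, total RNA from transfected HepG2 cells is reverse-transcribed and the reporter sequences amplified, labeled and separated by capillary electrophoresis. Values come from bidirectional fitting against DMSO.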

Test [16] concerns the target Nuclear respiratory factor 1 (Homo sapiens) (UniProt Q16656). In words: ATG_NRF1_CIS: Attagene CIS-FACTORIAL HepG2 Assay for human Nuclear Respiratory Factor 1 (NRF1) Orphan Gene (AID 2282987; active = hit-call score of the fitted dose curve at least 0.9, where 1 is the maximum; inactive = score below 0.9). The note with it: HepG2 NRF1 cis-element reporter, Attagene multiplex; actives raise or lower the signal. The method, boiled down:
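Measured: fluorescent reporter-specific RT-PCR products from transfected HepG2 cells, separated by capillary electrophoresis. Exposure lasted 24 h. Analysis used bidirectional curve fitting with DMSO as negative control.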

Test [17] deals with Steroid hormone receptor ERR1 (Homo sapiens) (UniProt P11474). Description: ATG_ERRa_TRANS: Attagene TRANS-FACTORIAL HepG2 Assay for human Estrogen-Related Receptor alpha (ERRa) (AID 2282971). The note with it: HepG2 Attagene TRANS reporter, ERRa transactivation. The method, boiled down:
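HepG2 cells were transiently transfected with multiple GAL4-UAS reporter units, then dosed with compound for 24 h. Total RNA was reverse-transcribed, reporter cDNA PCR-amplified and fluorescently labelled, and fragments resolved by capillary electrophoresis; induction was compared with DMSO.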

Test [18] has as its target Nuclear receptor subfamily 4 group A member 2 (Homo sapiens) (UniProt P43354). Description: ATG_NURR1_TRANS: Attagene TRANS-FACTORIAL HepG2 Assay for human Nuclear Receptor Related Protein 1 (NURR1) (AID 2282985). The conditions noted are these: HepG2 Attagene TRANS reporter, mRNA readout. The method in brief: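 Endpoint: reporter mRNA increase relative to DMSO. HepG2 cells transfected with reporter units, treated 24 h; RNA processed by RT-PCR, labelling, HpaI digestion and capillary electrophoresis.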

In test [19] the target is Estrogen-related receptor gamma (Homo sapiens) (UniProt P62508). In words: ATG_ERRg_TRANS: Attagene TRANS-FACTORIAL HepG2 Assay for human Estrogen-Related Receptor gamma (ERRg) (AID 2282977).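 Also: hits increase reporter signal over DMSO so potencies reflect activators.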 The conditions noted are these: HepG2 Attagene TRANS reporter, ERRg transactivation. The method, boiled down: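 Induction of reporter transcripts through a chimeric NR-Gal4 protein is quantified in transfected human HepG2 liver cells after 24 h chemical exposure, using RT-PCR with capillary electrophoresis detection and DMSO as baseline.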

In test [20] the target is Bile acid receptor (Homo sapiens) (UniProt Q96RI1). In words: ATG_FXR_TRANS: Attagene TRANS-FACTORIAL HepG2 Assay for Farnesoid X Receptor (FXR) (AID 2282979).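 Also: hits raise reporter mRNA above DMSO so AC50 marks FXR activation.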 The conditions noted are these: HepG2 Attagene TRANS FXR-GAL4 reporter transcription. The method in brief:
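Chimeric FXR-GAL4 activity in transiently transfected human HepG2 liver cells is scored as induction of reporter mRNA after 24 h of dosing. Detection uses RT-PCR with fluorescent labelling and capillary electrophoresis, with DMSO serving as baseline.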

Oxysterols receptor LXR-alpha (Homo sapiens), sequence (Q13133 whole entry, looked up): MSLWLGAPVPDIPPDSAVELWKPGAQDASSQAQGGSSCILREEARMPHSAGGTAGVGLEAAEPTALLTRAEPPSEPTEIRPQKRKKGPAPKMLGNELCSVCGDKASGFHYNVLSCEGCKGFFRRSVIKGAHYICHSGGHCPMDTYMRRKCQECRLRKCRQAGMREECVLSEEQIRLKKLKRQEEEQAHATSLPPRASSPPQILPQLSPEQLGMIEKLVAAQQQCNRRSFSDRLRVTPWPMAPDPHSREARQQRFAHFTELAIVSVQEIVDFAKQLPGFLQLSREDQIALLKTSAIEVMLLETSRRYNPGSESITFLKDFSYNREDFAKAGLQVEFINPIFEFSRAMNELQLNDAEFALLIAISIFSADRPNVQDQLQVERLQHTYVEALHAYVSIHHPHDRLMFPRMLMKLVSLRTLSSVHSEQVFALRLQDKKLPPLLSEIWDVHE
Nuclear receptor subfamily 1 group I member 3 (Homo sapiens), sequence (Q14994 whole entry, looked up, the tested form may be a part): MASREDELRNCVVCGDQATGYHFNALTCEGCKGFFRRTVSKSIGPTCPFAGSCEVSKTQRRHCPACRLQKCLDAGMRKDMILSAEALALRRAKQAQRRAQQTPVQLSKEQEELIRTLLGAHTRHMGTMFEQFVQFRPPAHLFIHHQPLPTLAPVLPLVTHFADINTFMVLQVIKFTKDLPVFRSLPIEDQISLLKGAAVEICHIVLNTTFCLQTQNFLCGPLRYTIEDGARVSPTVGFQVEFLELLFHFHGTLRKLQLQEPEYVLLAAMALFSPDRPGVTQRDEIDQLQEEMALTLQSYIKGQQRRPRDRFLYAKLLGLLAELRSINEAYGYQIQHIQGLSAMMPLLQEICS
Glucocorticoid receptor (Homo sapiens), sequence (P04150 whole entry, looked up): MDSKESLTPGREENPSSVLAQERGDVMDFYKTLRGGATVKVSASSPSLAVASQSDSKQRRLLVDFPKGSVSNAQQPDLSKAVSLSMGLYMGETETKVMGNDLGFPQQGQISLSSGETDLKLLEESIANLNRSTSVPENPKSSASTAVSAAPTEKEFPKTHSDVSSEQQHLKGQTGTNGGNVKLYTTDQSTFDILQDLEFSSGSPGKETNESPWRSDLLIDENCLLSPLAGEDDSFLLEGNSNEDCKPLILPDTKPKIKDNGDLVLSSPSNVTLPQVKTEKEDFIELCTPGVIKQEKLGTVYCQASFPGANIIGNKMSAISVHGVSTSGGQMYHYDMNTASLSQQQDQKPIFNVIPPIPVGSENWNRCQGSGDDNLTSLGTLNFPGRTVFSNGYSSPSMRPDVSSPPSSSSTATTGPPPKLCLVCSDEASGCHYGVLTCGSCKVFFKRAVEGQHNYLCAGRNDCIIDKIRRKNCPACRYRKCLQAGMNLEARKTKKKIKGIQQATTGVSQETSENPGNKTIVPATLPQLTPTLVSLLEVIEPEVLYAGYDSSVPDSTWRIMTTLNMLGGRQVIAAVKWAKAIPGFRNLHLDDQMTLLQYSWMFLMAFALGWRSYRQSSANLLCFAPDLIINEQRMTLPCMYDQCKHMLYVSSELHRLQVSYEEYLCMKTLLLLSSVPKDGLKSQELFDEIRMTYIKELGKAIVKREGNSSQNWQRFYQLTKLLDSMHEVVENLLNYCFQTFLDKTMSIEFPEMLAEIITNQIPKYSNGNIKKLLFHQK
Oxysterols receptor LXR-beta (Homo sapiens), sequence (P55055 whole entry, looked up, the tested form may be a part): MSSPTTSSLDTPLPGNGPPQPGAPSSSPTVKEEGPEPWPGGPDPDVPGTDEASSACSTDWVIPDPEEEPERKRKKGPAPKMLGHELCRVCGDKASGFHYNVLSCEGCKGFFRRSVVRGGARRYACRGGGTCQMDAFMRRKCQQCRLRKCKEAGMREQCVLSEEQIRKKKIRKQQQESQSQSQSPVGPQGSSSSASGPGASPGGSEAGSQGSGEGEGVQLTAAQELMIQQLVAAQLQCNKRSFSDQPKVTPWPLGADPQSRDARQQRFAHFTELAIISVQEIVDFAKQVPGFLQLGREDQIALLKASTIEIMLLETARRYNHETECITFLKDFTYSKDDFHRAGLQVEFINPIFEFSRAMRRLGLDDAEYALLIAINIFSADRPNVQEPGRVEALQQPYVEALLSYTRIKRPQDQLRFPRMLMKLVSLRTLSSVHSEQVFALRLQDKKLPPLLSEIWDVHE
Transcriptional activator Myb (Homo sapiens), sequence (P10242 whole entry, looked up): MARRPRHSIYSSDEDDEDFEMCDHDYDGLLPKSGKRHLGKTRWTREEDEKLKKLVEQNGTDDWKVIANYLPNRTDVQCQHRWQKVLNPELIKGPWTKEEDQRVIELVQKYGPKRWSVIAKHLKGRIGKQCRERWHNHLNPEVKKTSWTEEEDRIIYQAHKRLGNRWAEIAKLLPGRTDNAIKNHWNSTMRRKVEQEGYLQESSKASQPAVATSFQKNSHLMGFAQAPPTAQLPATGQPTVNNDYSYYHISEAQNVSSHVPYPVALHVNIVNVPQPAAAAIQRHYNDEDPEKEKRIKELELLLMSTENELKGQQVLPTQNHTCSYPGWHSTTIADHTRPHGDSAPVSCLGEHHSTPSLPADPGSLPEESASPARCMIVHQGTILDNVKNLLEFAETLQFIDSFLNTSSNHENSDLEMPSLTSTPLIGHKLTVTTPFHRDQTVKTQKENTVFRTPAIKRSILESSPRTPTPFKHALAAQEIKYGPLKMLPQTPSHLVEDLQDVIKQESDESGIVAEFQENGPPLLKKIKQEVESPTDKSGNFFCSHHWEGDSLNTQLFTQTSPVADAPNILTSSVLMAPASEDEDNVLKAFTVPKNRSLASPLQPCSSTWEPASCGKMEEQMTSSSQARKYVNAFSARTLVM
Nuclear respiratory factor 1 (Homo sapiens), sequence (Q16656 whole entry, looked up): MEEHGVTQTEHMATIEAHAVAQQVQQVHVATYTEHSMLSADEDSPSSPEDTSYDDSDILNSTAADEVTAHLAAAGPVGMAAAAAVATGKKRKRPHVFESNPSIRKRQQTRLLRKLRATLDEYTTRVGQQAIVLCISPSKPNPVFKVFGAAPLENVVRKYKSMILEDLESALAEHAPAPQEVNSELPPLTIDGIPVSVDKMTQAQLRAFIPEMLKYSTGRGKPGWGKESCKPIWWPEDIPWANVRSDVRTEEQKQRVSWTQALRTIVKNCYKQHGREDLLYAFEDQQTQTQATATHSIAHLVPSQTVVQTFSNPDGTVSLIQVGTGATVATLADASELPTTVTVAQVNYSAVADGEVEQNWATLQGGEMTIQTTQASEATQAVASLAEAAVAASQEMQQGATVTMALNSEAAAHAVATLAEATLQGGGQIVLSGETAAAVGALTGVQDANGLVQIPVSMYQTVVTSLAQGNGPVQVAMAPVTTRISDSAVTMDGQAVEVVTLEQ
Nuclear receptor subfamily 4 group A member 2 (Homo sapiens), sequence (P43354 whole entry, looked up): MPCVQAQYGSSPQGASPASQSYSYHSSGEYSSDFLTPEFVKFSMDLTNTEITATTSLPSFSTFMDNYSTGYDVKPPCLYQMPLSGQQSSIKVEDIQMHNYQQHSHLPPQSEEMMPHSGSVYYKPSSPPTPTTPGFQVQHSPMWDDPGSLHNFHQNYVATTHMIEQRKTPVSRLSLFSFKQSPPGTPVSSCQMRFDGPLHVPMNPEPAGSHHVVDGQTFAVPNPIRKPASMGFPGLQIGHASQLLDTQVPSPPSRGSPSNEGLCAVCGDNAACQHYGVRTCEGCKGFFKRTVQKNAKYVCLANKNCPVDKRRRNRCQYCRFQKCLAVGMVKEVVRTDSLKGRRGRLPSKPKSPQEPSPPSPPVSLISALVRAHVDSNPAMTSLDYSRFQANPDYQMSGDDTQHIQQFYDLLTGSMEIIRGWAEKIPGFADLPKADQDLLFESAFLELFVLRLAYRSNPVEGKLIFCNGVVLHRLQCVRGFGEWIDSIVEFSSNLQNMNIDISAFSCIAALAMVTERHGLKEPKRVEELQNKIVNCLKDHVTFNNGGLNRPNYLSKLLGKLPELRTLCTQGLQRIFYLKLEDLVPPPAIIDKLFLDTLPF

Consider `C=C(C)C(=O)OCCO`, for which the compound was called inactive in [1], in test [2], in test [3], in test [4], in [5] and in [6]. In addition, the compound was called inactive in test [7], in test [8], in test [9], in [10], in test [11] and in test [12]. Further, the compound was classed as inactive in test [13], in test [14], in [15] and in test [16].
Regarding `CCCCCCCOC(=O)CCC`, the compound was called inactive in test [1], in test [2], in test [3], in [4], in test [5] and in test [17]. In addition, the compound was called inactive in test [8], in [10], in test [11], in [13], in test [18] and in test [15].
In the case of `CC(=O)OCCC1CCCCC1`, the call in [1], in test [2], in test [3], in test [4], in [5] and in [6] was inactive. Also, the compound was classed as inactive in [7], in test [9], in test [10], in [11], in test [13] and in [15]. For the same compound, in test [16], the call was inactive.
`O=C(O)CCCC[C@@H]1SC[C@@H]2NC(=O)N[C@@H]21`: the outcome in [1], in test [2], in [3], in test [4], in test [5] and in test [17] was inactive. Also, the compound was classed as inactive in test [6], in [7], in [19], in [9], in test [10] and in test [11]. Moreover, the outcome in test [14] and in test [15] was inactive.
Consider `CC(C)=CCCC(C)C=O` (stereo not given), for which the compound was classed as inactive in [1], in [2], in [4], in test [5], in [6] and in test [7]. Further, the outcome in test [20], in [10], in [11], in test [12], in test [14] and in test [18] was inactive. Also, the result in test [15] and in [16] was inactive. Also, in [3], the AC50 was 32 µM (active).

A word on the AC50: it is the concentration giving half of the maximal activity seen.

The record behind these values is PubChem BioAssay (EPA / NIEHS).
